Consider 9 compounds from PubChem BioAssay (NCI).

The panel holds about 79,000 compounds, 15% with a hit somewhere; the sample as a whole holds those more often. A number with no mark means an inactive call. The source made the active and inactive calls. Rule as the data show it: active = growth inhibition above about 70%; inactive = the rest.

Assay [1] can be described thus: NCI Yeast Anticancer Drug Screen. Data for the rad50 strain (AID 155).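 Also: 0% = growth of vehicle-only cultures of the same strain.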 To be noted: S. cerevisiae rad50 strain growth inhibition, stronger effect = higher value. In a few lines: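 Growth of the mutant yeast was measured after compound exposure and referenced to vehicle-treated cultures.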
Assay [2] is described as follows: NCI Yeast Anticancer Drug Screen. Data for the mec2-1 strain (AID 157). Particulars: S. cerevisiae mec2-1 strain, stronger effect = higher value. The essentials:
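Growth inhibition is read against vehicle-treated controls after compound exposure of the mec2-1 yeast strain, which is defective in DNA damage repair or cell cycle control.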

Assay [3] can be described thus: NCI Yeast Anticancer Drug Screen. Data for the sgs1 mgt1 strain (AID 161).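 Also: 0% = growth of cultures given vehicle only.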 To be noted: S. cerevisiae sgs1 mgt1 strain, stronger effect = higher value. In a few lines:
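Yeast cells carrying a defined DNA-repair defect were exposed to test compounds. Growth inhibition was measured relative to vehicle-treated controls.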

Assay [4] can be described thus: NCI Yeast Anticancer Drug Screen. Data for the cln2 rad14 strain (AID 165).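 Also: 0% = growth equal to vehicle treated cultures.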 Particulars: S. cerevisiae cln2 rad14 strain, stronger effect = higher value. In a few lines: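 Growth inhibition, relative to vehicle-treated controls, is the read-out. The test organism is a yeast strain with defined genetic alterations, cln2 rad14.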
Assay [5] can be described thus: NCI Yeast Anticancer Drug Screen. Data for the bub3 strain (AID 167). Particulars: S. cerevisiae bub3 mutant strain, stronger effect = higher value. The essentials:
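Whole-cell yeast assay. The mutant strain was incubated with compounds, and growth inhibition was determined by comparison with vehicle-treated cells.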

A short description of assay [6]: NCI Yeast Anticancer Drug Screen. Data for the mlh1 rad18 strain (AID 175). To be noted: S. cerevisiae mlh1 rad18 strain growth inhibition, stronger effect = higher value. In a few lines: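 Cells of a genetically altered yeast strain, deficient in DNA damage repair, were treated with compound. Their growth was then compared with that of vehicle-treated cultures to give inhibition.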

The mark [7] stands for this setting: at 5.0 µM (retest, dose inferred, filed as 0.5).
The mark [8] stands for this setting: at 50.0 µM (retest, dose inferred, filed as 5.0).

In the case of `CCCCCCCCCCCC(=O)N(CC)CC`, the growth inhibition in assay [1] (setting [7]) was -3%; in assay [1] (setting [8]) it was 99% (active); in assay [1] (at 50.0 µM) it was 99.8% (active); in assay [2] (setting [7]), 1%; in assay [2] (setting [8]) it was 99% (active); in assay [2] (at 50.0 µM), 99.9% (active). For the same compound, the growth inhibition is -4% in assay [3] (setting [7]); 100% (active) in assay [3] (setting [8]); 99.8% (active) in assay [3] (at 50.0 µM); -1% in assay [4] (setting [7]); 99% (active) in assay [4] (setting [8]); 99% (active) in assay [4] (at 50.0 µM). For the same compound, the growth inhibition in assay [5] (setting [7]) is 2%; in assay [5] (setting [8]), 100% (active); in assay [5] (at 50.0 µM) it was 99.7% (active); in assay [6] (setting [7]), 14%; in assay [6] (setting [8]), 99% (active); in assay [6] (at 50.0 µM), 99.8% (active).
Consider `Cc1ccc(Cl)cc1NC(=O)N(C)CCOC(=O)Nc1cccc(Cl)c1`, for which the growth inhibition in assay [1] (setting [7]) is 32%; in assay [1] (setting [8]), 95% (active); in assay [1] (at 50.0 µM), 88.7% (active); in assay [2] (setting [7]) it was 31%; in assay [2] (setting [8]) it was 97% (active); in assay [2] (at 50.0 µM), 91% (active). Besides, the growth inhibition in assay [3] (setting [7]) was 41%; in assay [3] (setting [8]), 97% (active); in assay [3] (at 50.0 µM), 92.9% (active); in assay [4] (setting [7]) it was 22%; in assay [4] (setting [8]) it was 97% (active); in assay [4] (at 50.0 µM), 90% (active). Moreover, the growth inhibition is 23% in assay [5] (setting [7]); 94% (active) in assay [5] (setting [8]); 92.3% (active) in assay [5] (at 50.0 µM); 41% in assay [6] (setting [7]); 98% (active) in assay [6] (setting [8]); 90.5% (active) in assay [6] (at 50.0 µM).
With `ON(Cc1ccccc1)C(=S)c1ccccc1`, the growth inhibition in assay [1] (setting [7]) is 23%; in assay [1] (setting [8]), 98% (active); in assay [1] (at 50.0 µM), 91.3% (active); in assay [2] (setting [7]) it was 19%; in assay [2] (setting [8]), 99% (active); in assay [2] (at 50.0 µM), 92.8% (active). Besides, the growth inhibition in assay [3] (setting [7]) is 24%; in assay [3] (setting [8]), 98% (active); in assay [3] (at 50.0 µM), 91.5% (active); in assay [4] (setting [7]), 1%; in assay [4] (setting [8]), 92% (active); in assay [4] (at 50.0 µM), 89.3% (active). Further, the growth inhibition in assay [5] (setting [7]) is 31%; in assay [5] (setting [8]) it was 98% (active); in assay [5] (at 50.0 µM), 89% (active); in assay [6] (setting [7]), 25%; in assay [6] (setting [8]), 98% (active); in assay [6] (at 50.0 µM), 90.7% (active).
For the compound `CC(C)(C)C(=O)Nc1ccc2c(c1)C(=O)c1ccccc1C2=O`, the growth inhibition in assay [1] (setting [7]) is 62%; in assay [1] (setting [8]), 96% (active); in assay [1] (at 50.0 µM), 82% (active); in assay [2] (setting [7]), 44%; in assay [2] (setting [8]) it was 85% (active); in assay [2] (at 50.0 µM) it was 79.2% (active). Further, the growth inhibition in assay [3] (setting [7]) was 44%; in assay [3] (setting [8]), 91% (active); in assay [3] (at 50.0 µM) it was 80.7% (active); in assay [4] (setting [7]) it was 38%; in assay [4] (setting [8]), 75% (active); in assay [4] (at 50.0 µM), 83.2% (active). Also, the growth inhibition in assay [5] (setting [7]) was 46%; in assay [5] (setting [8]), 71% (active); in assay [5] (at 50.0 µM), 87.5% (active); in assay [6] (setting [7]), 62%; in assay [6] (setting [8]), 96% (active); in assay [6] (at 50.0 µM), 86.5% (active).
For the compound `C[C@@H]1CC=C[C@@H](NC(=O)OCc2ccccc2)[C@H]1C=O`, the growth inhibition in assay [1] (setting [7]) is -4%; in assay [1] (setting [8]), 30%; in assay [1] (at 50.0 µM), 13.6%; in assay [2] (setting [7]), -5%; in assay [2] (setting [8]) it was -2%; in assay [2] (at 50.0 µM) it was -7.1%. Also, the growth inhibition was -2% in assay [3] (setting [7]); 15% in assay [3] (setting [8]); 69.3% in assay [3] (at 50.0 µM); -8% in assay [4] (setting [7]); 12% in assay [4] (setting [8]); 15.7% in assay [4] (at 50.0 µM). Further, the growth inhibition in assay [5] (setting [7]) was -18%; in assay [5] (setting [8]), 47%; in assay [5] (at 50.0 µM) it was 5.3%; in assay [6] (setting [7]) it was -20%; in assay [6] (setting [8]) it was 40%; in assay [6] (at 50.0 µM), 80.2% (active).
Take `C=C1C(=O)O[C@H]2C3C(=C(C)CC[C@@H]12)C(=O)[C@@H]1OC31C` (some centres not stated): the growth inhibition in assay [1] (setting [7]) was 22%; in assay [1] (setting [8]), 49%; in assay [1] (at 50.0 µM), 36.8%; in assay [2] (setting [7]), 16%; in assay [2] (setting [8]) it was 52%; in assay [2] (at 50.0 µM), 37.2%. For the same compound, the growth inhibition is 35% in assay [3] (setting [7]); 74% (active) in assay [3] (setting [8]); 46% in assay [3] (at 50.0 µM); 19% in assay [4] (setting [7]); 51% in assay [4] (setting [8]); 34% in assay [4] (at 50.0 µM). Further, the growth inhibition was 21% in assay [5] (setting [7]); 60% in assay [5] (setting [8]); 23.9% in assay [5] (at 50.0 µM); 19% in assay [6] (setting [7]); 62% in assay [6] (setting [8]); 46.2% in assay [6] (at 50.0 µM).
For `O=c1ssc(=Nc2ccc(Cl)cc2)n1-c1ccc(Cl)cc1`, the growth inhibition in assay [1] (setting [7]) was 77% (active); in assay [1] (setting [8]), 99% (active); in assay [1] (at 50.0 µM), 98.5% (active); in assay [2] (setting [7]) it was 57%; in assay [2] (setting [8]), 99% (active); in assay [2] (at 50.0 µM), 99.4% (active). Moreover, the growth inhibition in assay [3] (setting [7]) is 95% (active); in assay [3] (setting [8]), 99% (active); in assay [3] (at 50.0 µM), 98.2% (active); in assay [4] (setting [7]) it was 16%; in assay [4] (setting [8]) it was 99% (active); in assay [4] (at 50.0 µM), 87.9% (active). Further, the growth inhibition in assay [5] (setting [7]) is 74% (active); in assay [5] (setting [8]), 99% (active); in assay [5] (at 50.0 µM), 99.5% (active); in assay [6] (setting [7]), 30%; in assay [6] (setting [8]), 99% (active); in assay [6] (at 50.0 µM) it was 98% (active).
`COc1ccc2c(c1)[n+]([O-])c(-c1ccc(Cl)cc1)c(N)[n+]2[O-]`: the growth inhibition in assay [1] (setting [7]) was 33%; in assay [1] (setting [8]) it was 98% (active); in assay [1] (at 50.0 µM), 99.2% (active); in assay [2] (setting [7]), 29%; in assay [2] (setting [8]), 98% (active); in assay [2] (at 50.0 µM), 99.3% (active). In addition, the growth inhibition is 39% in assay [3] (setting [7]); 99% (active) in assay [3] (setting [8]); 99.3% (active) in assay [3] (at 50.0 µM); 46% in assay [4] (setting [7]); 95% (active) in assay [4] (setting [8]); 98.8% (active) in assay [4] (at 50.0 µM). Also, the growth inhibition was 80% (active) in assay [5] (setting [7]); 99% (active) in assay [5] (setting [8]); 99.2% (active) in assay [5] (at 50.0 µM); 79% (active) in assay [6] (setting [7]); 99% (active) in assay [6] (setting [8]); 99% (active) in assay [6] (at 50.0 µM).
Regarding `O=[N+]([O-])/C=C/c1c[nH]c2c1ccc1ccccc12`, the growth inhibition in assay [1] (setting [7]) is 42%; in assay [1] (setting [8]) it was 92% (active); in assay [1] (at 50.0 µM), 84.4% (active); in assay [2] (setting [7]), 53%; in assay [2] (setting [8]) it was 90% (active); in assay [2] (at 50.0 µM) it was 84.7% (active). In addition, the growth inhibition in assay [3] (setting [7]) was 59%; in assay [3] (setting [8]), 81% (active); in assay [3] (at 50.0 µM), 94.2% (active); in assay [4] (setting [7]), 30%; in assay [4] (setting [8]), 93% (active); in assay [4] (at 50.0 µM), 89% (active). Further, the growth inhibition in assay [5] (setting [7]) was 88% (active); in assay [5] (setting [8]) it was 95% (active); in assay [5] (at 50.0 µM), 75.3% (active); in assay [6] (setting [7]), 55%; in assay [6] (setting [8]), 94% (active); in assay [6] (at 50.0 µM), 93.5% (active).
